The full list was thinned out, with hits kept by preference.
Dicer processing = blocks human Dicer maturation of pre-miR-21; z-score at 25 µM; Q9UPY3; cat-ELCCA pre-miR-21 Dicer processing, chemiluminescence; stronger effect = higher value; actives 6% (n = 47,000); in the data active = z-score above about 3, passing the limit was not always enough;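 note: plate controls were vehicle for no effect and no enzyme for full effect; higher signal means more uncleaved substrate so more Dicer inhibition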
Target sequence (Q9UPY3 whole entry, looked up): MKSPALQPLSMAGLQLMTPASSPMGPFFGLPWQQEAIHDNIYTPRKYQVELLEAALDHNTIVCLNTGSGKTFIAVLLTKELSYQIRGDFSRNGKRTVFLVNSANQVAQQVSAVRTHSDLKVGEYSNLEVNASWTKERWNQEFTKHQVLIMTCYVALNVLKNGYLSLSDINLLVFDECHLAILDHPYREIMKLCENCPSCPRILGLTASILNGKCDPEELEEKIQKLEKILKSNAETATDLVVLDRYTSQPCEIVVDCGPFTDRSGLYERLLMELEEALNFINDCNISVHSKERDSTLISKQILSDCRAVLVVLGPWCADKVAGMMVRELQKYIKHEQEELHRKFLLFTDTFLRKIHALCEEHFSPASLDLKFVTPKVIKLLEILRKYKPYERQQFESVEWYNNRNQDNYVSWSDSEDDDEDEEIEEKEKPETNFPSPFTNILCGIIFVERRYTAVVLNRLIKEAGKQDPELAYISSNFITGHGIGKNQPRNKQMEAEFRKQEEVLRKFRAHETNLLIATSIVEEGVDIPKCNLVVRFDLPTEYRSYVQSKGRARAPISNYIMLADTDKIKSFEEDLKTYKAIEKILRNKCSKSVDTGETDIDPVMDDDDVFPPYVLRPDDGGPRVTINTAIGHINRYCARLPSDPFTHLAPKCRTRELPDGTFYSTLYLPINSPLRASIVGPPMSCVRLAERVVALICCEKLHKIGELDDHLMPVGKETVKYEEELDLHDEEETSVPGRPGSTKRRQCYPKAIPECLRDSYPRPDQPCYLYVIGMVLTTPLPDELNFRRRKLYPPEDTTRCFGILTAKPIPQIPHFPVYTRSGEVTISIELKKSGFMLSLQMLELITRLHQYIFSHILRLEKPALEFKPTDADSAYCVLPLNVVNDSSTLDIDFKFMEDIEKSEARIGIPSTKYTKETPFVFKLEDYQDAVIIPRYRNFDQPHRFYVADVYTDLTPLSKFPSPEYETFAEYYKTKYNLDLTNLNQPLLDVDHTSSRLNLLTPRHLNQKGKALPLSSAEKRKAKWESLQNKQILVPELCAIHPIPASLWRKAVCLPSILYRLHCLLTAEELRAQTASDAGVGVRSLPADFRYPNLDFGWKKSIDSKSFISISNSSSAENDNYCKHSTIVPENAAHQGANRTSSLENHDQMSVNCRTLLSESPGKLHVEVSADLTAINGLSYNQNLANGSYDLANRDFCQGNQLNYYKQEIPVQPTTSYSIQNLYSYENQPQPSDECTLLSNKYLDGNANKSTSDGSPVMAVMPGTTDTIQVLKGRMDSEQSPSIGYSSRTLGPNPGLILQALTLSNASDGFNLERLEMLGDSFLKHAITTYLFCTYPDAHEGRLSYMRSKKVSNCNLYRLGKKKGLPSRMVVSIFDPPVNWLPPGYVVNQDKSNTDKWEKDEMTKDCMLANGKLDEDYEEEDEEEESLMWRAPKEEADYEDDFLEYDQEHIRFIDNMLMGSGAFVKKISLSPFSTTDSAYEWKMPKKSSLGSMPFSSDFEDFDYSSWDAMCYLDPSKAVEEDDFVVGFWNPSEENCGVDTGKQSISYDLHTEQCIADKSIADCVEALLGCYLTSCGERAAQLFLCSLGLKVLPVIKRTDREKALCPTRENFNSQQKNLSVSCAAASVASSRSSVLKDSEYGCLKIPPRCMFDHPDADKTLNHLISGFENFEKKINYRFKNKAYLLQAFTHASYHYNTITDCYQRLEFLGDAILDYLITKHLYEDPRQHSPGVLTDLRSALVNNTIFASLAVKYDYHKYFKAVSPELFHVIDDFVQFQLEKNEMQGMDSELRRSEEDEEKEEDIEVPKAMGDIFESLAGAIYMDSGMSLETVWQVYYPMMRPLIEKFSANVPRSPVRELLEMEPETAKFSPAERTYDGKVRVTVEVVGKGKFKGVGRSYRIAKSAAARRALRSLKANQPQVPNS
The depositor's hits bear a star.

SMILES	Dicer processing
COc1ccc(-c2noc(-c3cccs3)n2)cc1	3.91*
O=C(NCc1ccccc1)c1nn2c(c1Br)NC(c1ccccc1)CC2C(F)(F)F (stereo unspecified)	5.25*
CN=C(NN)Nc1cc(C)c(C)cc1C	-3.2
Fc1cccc(NC(=S)NNc2ccccc2)c1	5.92*
CCOC(=O)C1=C(C(=O)OCC)SC(=C2C(=S)C(C)(C)Nc3ccc(C)cc32)S1	1.74
CCCc1nnc2c3c4c(sc3ncn12)CC(C)CC4 (stereo unspecified)	4.81*
CN(C(=O)Cn1nc(C(F)(F)F)c2c1CCCC2)c1ccccc1	3.83*
C/C(=N\OC(=O)c1ccc(Cl)cc1)c1ccn(S(=O)(=O)c2ccc(Cl)cc2)c1	11.4*
CCCCNC(=O)Oc1ccc(-c2csnn2)cc1	-1.33
CCc1cc2c(=O)c(-c3nc(C)cs3)c(C)oc2cc1O	-0.56
COc1ccccc1Oc1ccc(C(F)(F)F)cc1NC(=O)NC(=O)c1ccccc1F	-0.85
O=c1c(-c2cccc3ccccc23)c(C(F)(F)F)oc2cc(O)ccc12	-0.11
CCOc1cccc(C(Nc2ccccn2)c2ccc3ccc(C)nc3c2O)c1 (stereo unspecified)	-0.34
CS(=O)(=O)NCCSc1nnnn1-c1ccccc1	-0.83
Cc1nc2ccccc2c2c1C(=O)N(c1cccc(C(=O)OCC(=O)C(C)(C)C)c1)C2=O	-1.54
O=C(Nc1ccc2c(c1)OCO2)c1cnn2c(C(F)(F)F)cc(-c3ccco3)nc12	-0.3
N#Cc1c(N)nc2ccc(Cl)cc2c1-c1ccccc1	-1.25
CCSCCOC(=O)C1=C(C)NC2=C(C(=O)CC(C)(C)C2)C1c1ccsc1 (stereo unspecified)	10.5
Cc1ccc(-c2nnc(-c3ccc(Br)cc3)o2)cc1	3.77*
Cc1ccc(-c2nnc3c4ccccc4c(C)nn23)cc1S(=O)(=O)N1CCCC1	3.21*
CC1CC(=O)N(C)c2ccccc2S1(=O)=O (stereo unspecified)	3.95*
O=C1c2ccccc2CC(=O)c2sccc21	1.94
CC(=O)Nc1ccc(NC(=O)CCCC(=O)O)cc1	-2.43
Cc1cc(C)cc(N2C(=O)C3CN=NC3(C)C2=O)c1 (stereo unspecified)	2.17
O=C(O)c1ccc2c(c1)C1C=CCC1C(c1ccc(Cl)cc1)N2 (stereo unspecified)	5.21
SMILES	Dicer processing
O=[N+]([O-])c1cc(Cl)c(-n2cccc2)cc1Oc1ccc(Cl)cc1	0.95
COc1ccccc1N1CCN(C2CCN(S(=O)(=O)c3ccc(Cl)cc3)CC2)CC1	3.59*
O=C(NC1CCS(=O)(=O)C1)c1ccc(Cl)cc1 (stereo unspecified)	-0.63
O=C(Oc1ccc2c(c1)oc(=O)c1ccccc12)c1ccc(F)cc1	-0.25
CCCCCCNC(=S)NNC(=O)COc1ccc(C)c2c1CCC2	1.21
Cc1ccc(C2C(C#N)=C3N=C(N)c4ccccc4N3C3=C2C(=O)CCC3)cc1 (stereo unspecified)	2.55
COc1ccc2c(c1)c1nc3cc4ccccc4cc3nc1n2C(C)=O	-1.5
Cc1c(C)c(C)c(C(=O)C2CCN(S(=O)(=O)c3ccc(F)cc3F)CC2)c(C)c1C	0.85
COc1ccc(C(=O)OCC(=O)c2ccc(Br)cc2)cc1OC	0.14
COc1ccc(-c2noc(/C=C/c3ccccc3Cl)n2)cc1OC	0.46
c1nc(NC2CCCCC2)c2c3c(sc2n1)CCCC3	-0.62
CC1(C)CC(=O)c2cnc(N3CCN(Cc4ccc5c(c4)OCO5)CC3)nc2C1	1.08
Cc1c(Cl)cccc1N1C(=O)C2C(c3ccccc3)OC3(C(=O)c4ccccc4C3=O)C2C1=O (stereo unspecified)	0.46
CCOc1ccc(C2c3c(oc4ccc(F)cc4c3=O)C(=O)N2c2nc(C)c(C(=O)OC)s2)cc1 (stereo unspecified)	0.7
O=C1CC(c2ccc3c(c2)OCO3)c2c(-c3ccccc3)nn(-c3ccccc3)c2N1 (stereo unspecified)	0.02
CCCCN1C(=O)C(NC(C)=O)c2cc(C)cc(C)c21 (stereo unspecified)	-0.97
OC1CCN(C(=S)Nc2cccc(C(F)(F)F)c2)CC1	-0.18
Cc1csc(NC(=O)Nc2ccc(C(F)(F)F)cc2)c1Cl	0.31
CCOc1cc(C2c3c(oc4ccccc4c3=O)C(=O)N2Cc2ccccc2)ccc1O (stereo unspecified)	1.33
CCC(C)OC(=O)c1c(NC(=O)c2nc3nc(C)cc(C(F)F)n3n2)sc2c1CCCC2 (stereo unspecified)	2.47
Cc1c2n(c3ccccc13)C/C(=C\c1ccc(C(F)(F)F)cc1)C2=O	0.99
Cc1ccc(-c2nc3cc(Cl)ccc3o2)cc1NC(=O)c1ccc([N+](=O)[O-])o1	0.65
Cc1csc2ncnc(N3CCN(C(=S)NCC4CC4)CC3)c12	0.99
Cc1ccnc(NS(=O)(=O)c2ccc(F)c(C)c2)c1	-1.16
CS/C(=C(/C#N)S(=O)(=O)C(C)C)N1CCCC1	-1.16
SMILES	Dicer processing
O=C(c1cn(CCOc2ccccc2Cl)c2ccccc12)C1CC1	-1.21
Cc1ccc(CN2C(=O)C(O)(CC(=O)c3ccncc3)c3cc(Cl)ccc32)cc1 (stereo unspecified)	4.99*
O=c1c2cnn(-c3ccccc3)c2ncn1/N=C/c1ccc([N+](=O)[O-])cc1	-1.58
CN(C)c1ccc(C2CC(c3ccccc3)Nc3ncnn32)cc1 (stereo unspecified)	1.42
Cc1ccc(-c2ncnn2-c2cccc(Cl)c2C)cc1	0.51
C=CCn1c(C(C)Oc2ccc(Cl)cc2)n[nH]c1=S (stereo unspecified)	-2.25
COc1ccc(-c2nc3ccccc3o2)cc1N	4.34*
CCOc1ccc(C2C(C(=O)OC(C)C)=C(C)NC3=C2C(=O)CC(c2ccc(OC)cc2)C3)cc1 (stereo unspecified)	0.91
COc1ccc(C(Nc2ccccn2)c2ccc3ccc(C)nc3c2O)cc1OC (stereo unspecified)	0.29
COC(=O)c1ccc(C2C(C(=O)OCc3ccc(OC)cc3)=C(C)NC3=C2C(=O)CC(C)(C)C3)cc1 (stereo unspecified)	0.18
CCOc1cc(C2C(C(=O)OC)=C(C)NC3=C2C(=O)c2ccccc23)c(Cl)cc1OC (stereo unspecified)	-0.7
C#CC(C)(C)NS(=O)(=O)c1ccc(F)cc1	-0.55
COc1cccc(C(=O)c2sc3nsc(SCc4ccccc4)c3c2N)c1	0.44
COc1cccc(C2C(C#N)=C3N=C(N)c4ccccc4N3C3=C2C(=O)CCC3)c1OC (stereo unspecified)	-2.36
O=C(O)CSCC(=O)N1CCN(c2nc(-c3ccccc3)ns2)CC1	1.25
O=C(Nc1ccc(Cl)c(Cl)c1)n1ccc(C(F)(F)F)n1	0.16
COc1ccc(C2Nc3ccccc3NC3=C2C(=O)CC(c2ccccc2)C3)cc1OC (stereo unspecified)	0.83
